Laboratory results taken from PubChem BioAssay (NCI).
About 83,000 compounds went through this panel and 20% of them were active in at least one assay; those are over-represented in the sample as a whole.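 Results are percent growth after 48 hours of single-concentration exposure. 100 means growth as in untreated cells, lower positive values show inhibition; negative values down to -100 show cell death.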 A number with no mark means an inactive call. Calls of active or inactive are those of the source. Rule for the calls: active = growth percent below 10; inactive = the rest.

Key:
Experiment in all cases: NCI-60 one-dose screen, 48 h (100 = growth as untreated, 0 = no growth, -100 = all killed)
Settings in all cases: 10 µM unless noted
[1] = tested on: HCT-15 colon
[2] = tested on: HT29 colon
[3] = tested on: SNB-75 CNS
[4] = tested on: SNB-19 CNS
[5] = tested on: U251 CNS
[6] = tested on: PC-3 prostate
[7] = tested on: SK-MEL-5 melanoma
[8] = tested on: UACC-62 melanoma
[9] = tested on: LOX IMVI melanoma
[10] = tested on: SK-MEL-28 melanoma
[11] = tested on: SK-MEL-2 melanoma
[12] = tested on: SN12C renal
[13] = tested on: UO-31 renal
[14] = tested on: TK-10 renal
[15] = tested on: ACHN renal
[16] = tested on: CAKI-1 renal
[17] = tested on: CCRF-CEM leukemia
[18] = tested on: MOLT-4 leukemia
[19] = tested on: A498 renal

| Structure (SMILES) | growth [1] | growth [2] | growth [3] | growth [4] | growth [5] | growth [6] | growth [7] | growth [8] | growth [9] | growth [10] | growth [11] | growth [12] | growth [13] | growth [14] | growth [15] | growth [16] | growth [17] | growth [18] | growth [19] |
| --- | --- | --- | --- | --- | --- | --- | --- | --- | --- | --- | --- | --- | --- | --- | --- | --- | --- | --- | --- |
| COc1cccc(-c2nc3sccn3c2-c2ccnc(NCCCNS(=O)(=O)c3ccc(F)cc3)n2)c1 | 18.1% | 26.7% | 66.8% | 78.4% | 49.6% | 47.7% | 7.26% (active) | 6.83% (active) | 14.4% | 38.1% | 40.8% | 36.8% | 12.5% | 66.2% | 21.8% | 30.9% | 24.6% | 23.2% | – |
| CCOC(=O)C1=C(C)NC(=O)NC1c1ccc(OCC(=O)N/N=C/c2ccc(Cl)cc2)cc1 (stereo not drawn) | 97.5% | 94.3% | 79.1% | 89.5% | 91.9% | 89% | 97.1% | 87.3% | 98.2% | 105% | 94.3% | 97% | 93.7% | 99% | 96.8% | 99.8% | 92.1% | 92.3% | – |
| O=C1c2ccccc2C(=O)c2c(N=Nc3sc(=O)[nH]c3S)cccc21 | 94% | 82.9% | 112% | 93.4% | 91.6% | 89.9% | 93.4% | 88.8% | 84.9% | 110% | 95.2% | 100% | 88.7% | 138% | 102% | 96.3% | 94.8% | 101% | – |
| CC(C)C[C@H](NC(=O)[C@H](Cc1ccccc1)n1ccc(N2CCCCC2)cc1=O)B(O)O | 28.3% | 0.204% (active) | 4.25% (active) | 29.2% | 18.1% | 27.7% | -25.2% (active) | -12.5% (active) | -72.1% (active) | 28.6% | 2.84% (active) | 26.7% | -37.2% (active) | 16.9% | 16.1% | – | 1.97% (active) | -2.84% (active) | -24.6% (active) |
| O=C1N=C(c2c(-c3[nH]c(=O)c4ccc(Br)cc4c3O)c(O)c3ccccc3c2O)C(=O)c2cc(Br)ccc21 | -36.3% (active) | 25.7% | -35.8% (active) | 4.13% (active) | -57.9% (active) | -60.5% (active) | -9.06% (active) | -48.9% (active) | -67.5% (active) | -47.8% (active) | -14.7% (active) | -75.4% (active) | -65% (active) | -39% (active) | -54% (active) | -72% (active) | 25.3% | 31% | – |
| COc1cccc(-c2nc3sccn3c2-c2ccnc(NCCCNS(=O)(=O)c3ccccc3)n2)c1 | 29.7% | 29.4% | 92.6% | 95.5% | 71% | 61.6% | 9.71% (active) | 14.2% | 28.9% | 43.4% | 58.1% | 55% | 29.5% | 82% | 40.2% | 52.5% | 30% | 29.4% | – |
| Cc1ccc2c(c1)C(=O)C(c1c(-c3[nH]c(=O)c4ccc(C)cc4c3O)c(O)c3ccccc3c1O)=NC2=O | 13.7% | 21.7% | 14.4% | 26.3% | -16.2% (active) | 2.45% (active) | 25.8% | 29.5% | 12.1% | 34.9% | 11.8% | -4.86% (active) | -11% (active) | 46.9% | 6.58% (active) | -2.66% (active) | 16.6% | -13.3% (active) | – |
| NC(=S)NN=C1CCCCC1 | 77.7% | 47.5% | 105% | 106% | 76.4% | 82.7% | 99.2% | 90% | 77.9% | 98.3% | 107% | 85.2% | 79.8% | 100% | 103% | 103% | 39.6% | 68.8% | – |
| COc1cc(OC)c(C(=O)/C=C/c2cccc(C#N)c2)c(OC)c1 | 3.28% (active) | 8.61% (active) | 17.3% | 14.8% | 8.67% (active) | 32.1% | 7.71% (active) | 10.9% | -6.01% (active) | 34.4% | -34.8% (active) | 15.6% | 12.4% | 24.8% | -33.9% (active) | 15.9% | 2.65% (active) | 11.7% | – |
| NS(=O)(=O)c1ccc(NCC(=O)Nc2ccc(-c3nc4ccccc4s3)cc2)cc1 | 46.6% | 74.5% | 69.5% | 74.3% | 71.3% | 64.7% | 71.3% | 38% | 13.1% | 99.4% | 87.8% | 47.8% | 74.4% | 106% | 105% | 92.9% | 6.24% (active) | 6.23% (active) | – |
| COc1ccc(OC)c(-c2ccc(-c3ccccc3N)c3[nH]c4ccccc4c23)c1 | 88.3% | 63.4% | 89.7% | 89.1% | 77.9% | 59% | 79.4% | 64.4% | 84% | 107% | 77.1% | 87.6% | 58.4% | 103% | 80.7% | 73% | 103% | 56.4% | – |
| O=C(CNc1ccc(Cl)cc1)Nc1ccc(-c2nc3ccccc3s2)cc1 | -13.9% (active) | 47.9% | 60.1% | 63.6% | 26.3% | 85.3% | 25% | 30.1% | -41% (active) | 99.5% | 78.5% | 46.8% | 65% | 118% | 22.8% | 20.2% | 3.22% (active) | 4.4% (active) | – |
| O=C(O)C(Cc1ccccc1)N1C(=O)/C(=C/C(Cl)=C/c2ccc([N+](=O)[O-])cc2)SC1=S (stereo not drawn) | 41.2% | 30.8% | 43% | 32.2% | 8.38% (active) | 31.2% | 2.03% (active) | -56.4% (active) | -74.2% (active) | 3.14% (active) | 9.02% (active) | 8.76% (active) | 29.4% | 50.1% | 40.7% | 6.47% (active) | 4.14% (active) | 0.405% (active) | – |
| Cc1ccc(Nc2ncnc3c2sc2ncccc23)cc1 | 99.2% | 114% | 82.8% | 103% | 101% | 103% | 97% | 103% | 100% | 104% | 118% | 98.4% | 90.9% | 123% | 99.3% | 104% | 116% | 51.1% | – |
| COc1ccc(-c2nc3sccn3c2-c2ccnc(NCCNS(=O)(=O)c3ccc(C(F)(F)F)cc3)n2)cc1 | 9.19% (active) | 14.5% | 29.5% | 34.2% | 15.4% | 9.86% (active) | -94.1% (active) | 0.0074% (active) | 2.4% (active) | 13.9% | -27.8% (active) | 17.3% | 19% | 30.2% | 3.82% (active) | 17% | 9.58% (active) | 0.208% (active) | – |
| CN(C)c1ncc(-c2ccc(C(F)(F)F)cc2)c(NC2CCCCCC2)n1 | 77.4% | 34.4% | 78.2% | 71.8% | 40.1% | 22% | 39.6% | 31.4% | 66.2% | 48.9% | 56.6% | 45.9% | 31% | 65.2% | 16.5% | 85.5% | 45.5% | 76.5% | – |
